Compound activity: PubChem, National Center for Advancing Translational Sciences (NCATS)
Pf growth 48h = inhibits P. falciparum growth in the first generation, 48 h | P. falciparum luciferase growth in erythrocytes, 48 h | Potency, µM (titrated, usually from 28.7 µM), actives largely listed as inhibitors | 5.9% of 310,000 active | AID 504832
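Parasite viability was followed by luminescence of a genomically integrated firefly luciferase. Cultures held 0.1% parasitemia at 2% hematocrit (final), incubated under 5% CO2 at 37 C.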
HCV inhibitor = blocks hepatitis C virus; Potency, µM (top dose mostly 41.8 µM), hits mostly inhibitors; Huh7.5.1 HCVcc-Cre infection, luciferase reporter, 44 h; AID 651820; 3.4% of 340,000 active
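Cells seeded at 1,000/well and cultured 4 h, then compounds added followed by HCVcc-Cre virus (~0.5 moi). After 44 h further culture, luciferase substrate was added, plates held 15 min at room temperature, and luminescence read for 15 sec.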
Pf growth 96h = P. falciparum growth inhibition at 96 hours; P. falciparum luciferase reporter growth, 96 h; AID 504834; Potency, µM (titrated, usually from 28.7 µM), actives largely listed as inhibitors; 6.9% of 320,000 active
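Readout is luminescence from an integrated firefly luciferase in P. falciparum. Red cells, 2% hematocrit and 0.05% parasitemia final, were cultured with compound through two parasite generations (96 hours) at 37 C, 5% CO2.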
AMA1 RON2 block = AMA1-RON2 (P. falciparum) interaction inhibition; 0.2% of 360,000 active; Potency, µM (highest dose often 58.2 µM), most hits filed as inhibitors; AlphaScreen AMA1-biotinylated RON2 peptide binding; further: nearly all actives have a fitted effect of over 45% in size
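AMA1 (3D7) with his tag at 25 nM final met compounds first, then biotinylated RON2 peptide at 25 nM; detection used donor plus acceptor beads, 10 µg/mL apiece, read by AlphaScreen after 30 min at room temperature.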
Each line names hits and unclear results; the compound was inactive in the other large screens. In the library only some 11% were active in any assay of this set; here they are far more common. The call rests on the fitted dose curve; in most records, active means well fitted curve in the direction sought with a large enough effect; inconclusive means small, poorly fitted or top-dose-only effect, or another doubt; inactive means no such curve, though single readings can be large; an effect the other way counts as inactive or inconclusive.

Cc1cccc(NC(=O)COc2coc(CN3CCc4ccccc4C3)cc2=O)c1	Pf growth 48h 8.3µM, Pf growth 96h inconclusive
COc1ccc(-c2csc3ncnc(N4CCN(c5cccc(C)c5C)CC4)c23)cc1	HCV inhibitor inconclusive, Pf growth 96h inconclusive
CC(OC(=O)c1nn(C)c(=O)c2ccccc12)C(=O)Nc1ccc(S(N)(=O)=O)cc1 (centres undefined)	none
COCc1cc(C)nc(SCC(=O)Nc2ccc3c(c2)OCO3)c1C#N	HCV inhibitor 11µM
COc1cc2nc(CN3CCN(c4ncc(C(F)(F)F)cc4Cl)CC3)[nH]c(=O)c2cc1OC	Pf growth 96h inconclusive (no result: HCV inhibitor, AMA1 RON2 block)
COc1ccccc1/C=C/c1nc2ccc(OC(C)=O)cc2c(=O)o1	Pf growth 96h 1.7µM
Cc1ccc(/C=C/C(=O)OCC(=O)NC(C)C)o1	HCV inhibitor inconclusive
COc1ccc(N2CCN(C(=O)c3cc4c(-c5ccc(Cl)cc5)nn(C)c4s3)CC2)cc1	Pf growth 96h inconclusive, AMA1 RON2 block inconclusive (no result: Pf growth 48h)
Cc1oc(-c2cccc(Cl)c2)nc1CN1CCC(C(=O)NCCCN2CC(C)CC(C)C2)CC1 (centres undefined)	Pf growth 48h 7.4µM, HCV inhibitor 1.1µM
COc1ccc(C(=O)C2CCCN(Cc3ccc4nonc4c3)C2)c(OC)c1 (centres undefined)	HCV inhibitor inconclusive, Pf growth 96h inconclusive
CN(Cc1nccn1C)C(=O)CCc1nnc(CCC2CCCCC2)o1	none
COc1ccc(NC(=O)c2sc3nc(C)nc(N4CCN(c5ccccn5)CC4)c3c2C)cc1Cl	Pf growth 48h 1.9µM, HCV inhibitor inconclusive
C=C1C(=O)OC2CC1C(O)CC(C)=CCCC(C)=CC(O)CC2C (centres undefined)	HCV inhibitor 7.1µM (no result: Pf growth 48h, Pf growth 96h)
COc1ccccc1CNc1ccc(N2CCOCC2)c(C(=O)O)c1	Pf growth 96h 13.1µM
CC(C)=CCCC(C)CN1CCC(N2CCC(C(=O)NC(C)C)CC2)CC1 (centres undefined)	Pf growth 48h 5.2µM, HCV inhibitor 2.8µM, Pf growth 96h inconclusive
Cc1ccc(-n2c(C)nnc2SCC(=O)N(C)c2c(N)n(Cc3ccccc3)c(=O)[nH]c2=O)cc1	Pf growth 96h inconclusive
O=C(C1CCN(C2CCN(Cc3ccc4c(c3)CCO4)CC2)CC1)N1CCOCC1	HCV inhibitor inconclusive, Pf growth 96h 12µM
COc1ccc(S(=O)(=O)N2CCOCC2)cc1NC(=O)c1ccc(-n2nc(C)cc2C)cc1	Pf growth 48h 10.4µM, Pf growth 96h inconclusive
CCOc1ccc(NC(=O)CN(C)C(=O)CCCOc2ccc(Cl)c(C)c2)cc1OCC	HCV inhibitor inconclusive, Pf growth 96h inconclusive
COc1ccc(CC2(CO)CCN(CC3=CC[C@H]4C[C@@H]3C4(C)C)CC2)cc1	Pf growth 48h 7.4µM
CCOC(=O)C1C(C(=O)OC)=C(C(=O)OC)c2ccccc2N1S(=O)(=O)C(F)(F)F (centres undefined)	HCV inhibitor inconclusive (no result: Pf growth 48h, Pf growth 96h)
COC(=O)c1ccccc1-c1c2ccc(=N)cc-2oc2cc(N)ccc12	Pf growth 48h 1.3µM, HCV inhibitor inconclusive, Pf growth 96h 0.33µM
CCCn1c(C(O)c2ccc(OC)c(OC)c2)nc2ccccc21 (centres undefined)	HCV inhibitor inconclusive, Pf growth 96h inconclusive
Cc1ccc(C(C)C)c(OCCNCCc2ccccc2)c1	HCV inhibitor inconclusive
CCCCN(C)C(=O)C1CCCN(S(=O)(=O)c2ccc3c(c2)CC(C)N3C(=O)C2CC2)C1 (centres undefined)	Pf growth 48h inconclusive, Pf growth 96h 13µM
Cn1c(N)c(C(=O)COC(=O)C2(c3ccc(F)cc3)CCCC2)c(=O)n(C)c1=O	Pf growth 48h 4.1µM, HCV inhibitor inconclusive, Pf growth 96h 2.3µM
CCc1ccc(NC(=O)c2sc3nc(C)nc(N4CCN(c5ccccn5)CC4)c3c2C)cc1	none
CCN(CC)S(=O)(=O)c1ccc(OC)c(NC(=O)c2ccc(N3CCCC3=O)cc2)c1	Pf growth 48h inconclusive, Pf growth 96h 9.3µM
Cn1c(N)c(C(=O)COC(=O)C2(c3ccc(Cl)cc3)CCCC2)c(=O)n(C)c1=O	Pf growth 48h 3.7µM (no result: Pf growth 96h)
CCN1CCN(C(=O)c2ccc3c(c2)S(=O)(=O)c2ccccc2C3=O)CC1	none
COc1ccc(OCCCC(=O)Nc2cc([N+](=O)[O-])ccc2C)cc1	none
COc1ccc(C(=S)N2CCOCC2)cc1OC(=O)c1ccc([N+](=O)[O-])cc1[N+](=O)[O-]	none
CCOC(=O)c1c(NC(=O)c2cccnc2)sc(C)c1C	HCV inhibitor 10µM
CCCCn1c(O)c(/C(CC)=N/N2CCCCC2c2cccnc2)c(=O)[nH]c1=S (centres undefined)	Pf growth 48h 9.3µM, Pf growth 96h 2.9µM
CN1C(=O)/C(=C/c2cccc(Cl)c2)Sc2ccc(C(=O)N3CCOCC3)cc21	Pf growth 48h inconclusive, HCV inhibitor 11.2µM, Pf growth 96h inconclusive
C=CCNc1nc(Cl)nc(NCc2ccco2)n1	Pf growth 48h inconclusive, Pf growth 96h 9.3µM
CN1C(=O)/C(=C/c2ccccc2Cl)Sc2ccc(C(=O)N3CCCC3)cc21	Pf growth 48h inconclusive, HCV inhibitor inconclusive
CCOC(=O)N1CCC(NC(=O)c2ccc3nc4ccccc4c(=O)n3c2)CC1	Pf growth 48h inconclusive (no result: HCV inhibitor, AMA1 RON2 block)
CCc1cccc(NC(=O)c2snc3c(=O)[nH]cnc23)c1	none
CCN(Cc1ccc(OC)c(F)c1)C(C)C(=O)Nc1ccc(S(=O)(=O)N2CCCC2)cc1 (centres undefined)	Pf growth 48h 10µM, HCV inhibitor inconclusive, Pf growth 96h inconclusive
CCOC(=O)C1CCCN(C(=O)COc2ccc(C(=O)c3ccc(F)cc3)cc2)C1 (centres undefined)	HCV inhibitor 13µM (no result: Pf growth 48h, Pf growth 96h)
Cc1ccc(NC(=O)COC(=O)Cn2cnc3c2c(=O)n(C)c(=O)n3C)c(Cl)c1	none
COc1ccccc1CNC(=O)C1Cc2cc(S(=O)(=O)N3CCCC3)ccc2N1C(C)=O (centres undefined)	Pf growth 48h inconclusive
C/C(=N\Nc1cc(N2CCOCC2)nc(C)n1)c1cccc([N+](=O)[O-])c1	Pf growth 48h inconclusive, HCV inhibitor 11.2µM
CC(C)OC(=O)CCC1(C(=O)O)CCC(=O)NC1 (centres undefined)	Pf growth 48h 1.3µM (no result: Pf growth 96h)
COc1ccccc1N1CCN(/N=C\c2ccccc2)CC1	Pf growth 96h inconclusive
C=CC[C@@H](CC(=O)N(CCO)Cc1ccccc1)C(=O)N[C@H](C)COC(=O)[C@@H](CC=C)Cc1ccc(F)cc1	HCV inhibitor inconclusive (no result: Pf growth 48h, Pf growth 96h)
CCn1c(=O)c(C(=O)NCCc2ccccc2)c(O)c2ccccc21	Pf growth 48h inconclusive
CCn1cc(C=C2C(=O)c3ccccc3C2=O)c2ccccc21	Pf growth 96h inconclusive
O=C(/C=C/c1ccccc1[N+](=O)[O-])N1CCCCC1	none
CS(=O)(=O)N1CCC(Oc2ccccc2C(=O)N2CCNC(=O)C2)CC1	none
COc1ccccc1CNC(=O)COC(=O)c1cccc(S(=O)(=O)N2CCOCC2)c1	HCV inhibitor 11µM
Nc1cc(Cl)ccc1CN1C(=O)c2ccccc2C1=O	none (no result: Pf growth 48h, HCV inhibitor, Pf growth 96h)
